Data: PubChem BioAssay (Tox21)
Records with an inconclusive call do not appear. A call without a number means that no potency is given here. Active and inactive are the calls of the source. Unless noted, calls follow the shape of the dose curve; as a rule, active = well fitted cell-killing curve with a large enough effect in the repeat runs; inconclusive = weak or mixed curves, or effect the other way; inactive = no such curve, though single readings can be large or run the other way.

Biological target: Peroxisome proliferator-activated receptor gamma (Homo sapiens) (UniProt P37231)
Sequence (P37231 whole entry, looked up): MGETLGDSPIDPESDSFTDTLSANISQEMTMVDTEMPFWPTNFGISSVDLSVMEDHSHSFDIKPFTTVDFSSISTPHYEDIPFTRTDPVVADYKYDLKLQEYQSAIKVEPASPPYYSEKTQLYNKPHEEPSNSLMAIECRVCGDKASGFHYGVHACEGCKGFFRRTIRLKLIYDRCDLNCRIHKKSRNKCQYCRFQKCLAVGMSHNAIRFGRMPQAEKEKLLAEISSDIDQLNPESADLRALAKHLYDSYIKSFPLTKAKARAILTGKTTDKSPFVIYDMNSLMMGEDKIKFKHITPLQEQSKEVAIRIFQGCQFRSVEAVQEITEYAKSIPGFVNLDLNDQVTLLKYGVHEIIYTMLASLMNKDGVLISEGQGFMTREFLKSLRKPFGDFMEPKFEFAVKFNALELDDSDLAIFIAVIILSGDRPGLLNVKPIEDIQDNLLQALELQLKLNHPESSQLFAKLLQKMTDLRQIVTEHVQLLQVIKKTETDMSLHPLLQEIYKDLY
Experiment: qHTS assay to identify small molecule agonists of the peroxisome proliferator-activated receptor gamma (PPARg) signaling pathway (AID 743094; active = well fitted activation curve with a large enough effect in the signal ratio in the repeat runs, not every such curve was filed as active; the % refers to the signal ratio)
Settings: HEK293H PPARg-UAS-bla, beta-lactamase FRET ratio, 17 h; series mostly up to 57 µM
Method in brief: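 Reporter activation was scored by fluorescence of cleaved LiveBLAzer B/G substrate (1 h, room temperature) in PPARg-bla HEK293H cells previously treated 17 h at 37C with DMSO-dissolved compounds.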

Row | SMILES | Potency
1 | CC(=O)C1CCCCC1=O (stereo unspecified) | inactive
2 | CCCCN1C=CN(C)C1 | inactive
3 | Cc1ccc(-c2ncc(Cl)cc2-c2ccc(S(C)(=O)=O)cc2)cn1 | inactive
4 | C=COCC1CCC(COC=C)CC1 (stereo unspecified) | inactive
5 | O=S(=O)(O)c1cccc(S(=O)(=O)O)c1 | inactive
6 | O=C(CO)[C@@H](O)[C@H](O)[C@@H](O)CO | inactive
7 | CCCCCCCC1CCCC1=O (stereo unspecified) | inactive
8 | CCC(C)(CCCC(C)C)OC(C)=O (stereo unspecified) | inactive
9 | CC(=O)Oc1cccc(C)c1 | inactive
10 | CC(C)=CCC/C(C)=C/C#N | inactive
11 | CCOC(=O)COc1cc(-n2ncc(C(F)(F)F)c(C)c2=O)c(F)cc1Cl | inactive
12 | C=CC(=O)OCCCl | inactive
13 | C1CCC2(CCCCO2)OC1 | inactive
14 | O=C(O)CNC(=O)c1ccc(CO)o1 | inactive
15 | CCCC[N+](C)(CCCC)CCCC | inactive
16 | CC(C)(N)C#N | inactive
17 | CCCCN(CCC(=O)OCC)C(C)=O | inactive
18 | CO[Si](C)(OC)c1ccccc1 | inactive
19 | CCCCCCCCCCCCCCCCCCO | inactive
20 | CCC1C(=O)OCC1Cc1cncn1C (stereo unspecified) | inactive
21 | O=S(=O)(O)c1cc(O)c(O)c(S(=O)(=O)O)c1 | inactive
22 | CCCCCC(=O)OCCc1ccccc1 | inactive
23 | O=C(O)c1cc(C(=O)O)cc(C(=O)O)c1 | inactive
24 | OCCCCCO | inactive
25 | CN(C)CCN(C)CCN(C)C | inactive
26 | CC(=O)c1cnccn1 | inactive
27 | CCCCOC(=O)CCC(C)=O | inactive
28 | CCOC(=O)COC(=O)c1ccccc1C(=O)OCC | inactive
29 | CCN[C@H]1C[C@H](C)S(=O)(=O)c2sc(S(N)(=O)=O)cc21 | inactive

Biological target: Peroxisome proliferator-activated receptor gamma (Homo sapiens) (UniProt P37231)
Experiment: qHTS assay to identify small molecule antagonists of the peroxisome proliferator-activated receptor gamma (PPARg) signaling pathway (AID 743191; calls by dose curve; also: nearly all actives have a fitted effect of over 30% in size)
Settings: HEK293H PPARg-UAS-bla, beta-lactamase ratio, antagonist, 17 h; series mostly up to 62.6 µM
Method in brief: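 GeneBLAzer PPARg UAS-bla HEK293H cells carrying a UAS-driven beta-lactamase reporter were plated at 3000 cells/well, preincubated 5 h at 37C, then given compound for 17 h at 37C; LiveBLAzer B/G FRET substrate was read after 1 h at room temperature.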

Row | SMILES | Potency
30 | CC(=O)C1CCCCC1=O (stereo unspecified) | inactive
31 | CCCCN1C=CN(C)C1 | inactive
32 | Cc1ccc(-c2ncc(Cl)cc2-c2ccc(S(C)(=O)=O)cc2)cn1 | inactive
33 | O=S(=O)(O)c1cccc(S(=O)(=O)O)c1 | inactive
34 | O=C(CO)[C@@H](O)[C@H](O)[C@@H](O)CO | inactive
35 | CCCCCCCC1CCCC1=O (stereo unspecified) | inactive
36 | C=CCOCC(O)CO (stereo unspecified) | inactive
37 | O=C(O)Cc1csc(-c2ccc(Cl)cc2)n1 | inactive
38 | CCC(C)(CCCC(C)C)OC(C)=O (stereo unspecified) | inactive
39 | CC(=O)Oc1cccc(C)c1 | inactive
40 | CCOC(=O)COc1cc(-n2ncc(C(F)(F)F)c(C)c2=O)c(F)cc1Cl | inactive
41 | C=CC(=O)OCCCl | inactive
42 | C1CCC2(CCCCO2)OC1 | inactive
43 | CCCC[N+](C)(CCCC)CCCC | inactive
44 | CC(C)(N)C#N | inactive
45 | CCCCN(CCC(=O)OCC)C(C)=O | inactive
46 | CO[Si](C)(OC)c1ccccc1 | inactive
47 | CCCCCCCCCCCCCCCCCCO | inactive
48 | CCC1C(=O)OCC1Cc1cncn1C (stereo unspecified) | inactive
49 | O=S(=O)(O)c1cc(O)c(O)c(S(=O)(=O)O)c1 | inactive
50 | CCCCCC(=O)OCCc1ccccc1 | inactive
51 | O=C(O)c1cc(C(=O)O)cc(C(=O)O)c1 | inactive
52 | OCCCCCO | inactive
53 | CN(C)CCN(C)CCN(C)C | inactive
54 | CCOC(=O)COC(=O)c1ccccc1C(=O)OCC | inactive
55 | CCN[C@H]1C[C@H](C)S(=O)(=O)c2sc(S(N)(=O)=O)cc21 | inactive
56 | CCNS(=O)(=O)c1ccc(C)cc1 | inactive

Test system: not listed separately
Experiment: qHTS assay to identify small molecule antagonists of the peroxisome proliferator-activated receptor gamma (PPARg) signaling pathway - cell viability counter screen (AID 743194); also: nearly all actives have a fitted effect of over 55% in size
Settings: PPARg-bla HEK293H viability, CellTiter-Glo luminescence, 17 h, co-treated with 50 nM rosiglitazone; series mostly up to 62.6 µM
Method in brief: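 PPARg-UAS-bla HEK293H cells were plated, rested 5 h at 37 C, then treated with compounds plus rosiglitazone (50 nM final) for 17 h at 37 C; viability was then read by CellTiter-Glo luminescence after 30 min at room temperature.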

Row | SMILES | outcome | activity change, negative = cytotoxicity
57 | CC(=O)C1CCCCC1=O (stereo unspecified) | inactive | 
58 | C=CC(C)(CCC=C(C)C)OC(=O)CC (stereo unspecified) | inactive | 
59 | CCCCN1C=CN(C)C1 | inactive | 
60 | Cc1ccc(-c2ncc(Cl)cc2-c2ccc(S(C)(=O)=O)cc2)cn1 | inactive | 
61 | C=COCC1CCC(COC=C)CC1 (stereo unspecified) | inactive | 
62 | O=S(=O)(O)c1cccc(S(=O)(=O)O)c1 | inactive | 
63 | O=C(CO)[C@@H](O)[C@H](O)[C@@H](O)CO | inactive | 
64 | CCCCCCCC1CCCC1=O (stereo unspecified) | inactive | 
65 | C=CCOCC(O)CO (stereo unspecified) | inactive | 
66 | O=C(O)Cc1csc(-c2ccc(Cl)cc2)n1 | inactive | 
67 | CCC(C)(CCCC(C)C)OC(C)=O (stereo unspecified) | inactive | 
68 | CC(=O)Oc1cccc(C)c1 | inactive | 
69 | [K+] | inactive | 
70 | CC(C)=CCC/C(C)=C/C#N | inactive | 
71 | CCOC(=O)COc1cc(-n2ncc(C(F)(F)F)c(C)c2=O)c(F)cc1Cl | inactive | 
72 | C=CC(=O)OCCCl | inactive | 
73 | C1CCC2(CCCCO2)OC1 | inactive | 
74 | O=C(O)CNC(=O)c1ccc(CO)o1 | inactive | 

Row | SMILES | outcome | activity change, negative = cytotoxicity
75 | Cc1cccc(C)c1NC(=O)CC12CCCN1CCC2 | inactive | 
76 | CCCC[N+](C)(CCCC)CCCC | inactive | 
77 | CC(C)(N)C#N | inactive | 
78 | CCCCN(CCC(=O)OCC)C(C)=O | inactive | 
79 | CO[Si](C)(OC)c1ccccc1 | inactive | 
80 | CCCCCCCCCCCCCCCCCCO | inactive | 
81 | CCC1C(=O)OCC1Cc1cncn1C (stereo unspecified) | inactive | 
82 | O=S(=O)(O)c1cc(O)c(O)c(S(=O)(=O)O)c1 | inactive | 
83 | CCCCCC(=O)OCCc1ccccc1 | inactive | 
84 | O=C(O)c1cc(C(=O)O)cc(C(=O)O)c1 | inactive | 
85 | CCCCOCCOC(=O)COc1cc(Cl)c(Cl)cc1Cl | inactive | 
86 | CN(C)CCN(C)CCN(C)C | inactive | 
87 | CC(=O)c1cnccn1 | inactive | 
88 | CCCCOC(=O)CCC(C)=O | inactive | 
89 | CC(C)c1ccc2ncccc2c1 | inactive | 
90 | CCCCCCCCCCOc1cc2c(=O)c(C(=O)OCC)c[nH]c2cc1OCC |  | 22.1% [at 5.95 µM] (inactive)
91 | CCN[C@H]1C[C@H](C)S(=O)(=O)c2sc(S(N)(=O)=O)cc21 | inactive | 
